Assay results reported in PubChem BioAssay.
Values without a mark were called inactive. For some assays here: Measured potencies and affinities stand elsewhere. Active and inactive are the calls of the source. Unless noted, how the calls were made is not given here.

Legend:
[1] = antimalarial activity against Dd2 strain (AID 2302;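 active means growth inhibition above 50% at the single 2 µM test dose, taken to imply half-maximal potency below 2 µM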;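 further: 0% = DMSO untreated growth and 100% = chloroquine plus artemisinin killed control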); conditions: P. falciparum Dd2 in RBCs, LDH growth readout, 72 h; at 2 µM; stronger effect = higher value
[2] = HepG2 cytotoxicity, primary screen, cytotoxicity control for P. falciparum antimalarial project, cell-based, ATP luminescence (AID 2303;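 active means inhibition above 50%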;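 further: 0% = DMSO wells and 100% = digitonin-killed cells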); conditions: HepG2 viability, 24-48 h, at 10 µM, stronger effect = higher value
[3] = biological target: L-lactate dehydrogenase (Plasmodium falciparum (isolate CDC / Honduras)) (UniProt Q27743); assay: PfLDH activity inhibition – cell lysate, 3D7 strain, counter-screen for P. falciparum growth inhibition project (AID 2304);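 further: 0% = vehicle and 100% = reference inhibitor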; conditions: P. falciparum 3D7 crude extract, LDH APAD/NBT absorbance; at 2 µM; stronger effect = higher value
[4] = inhibition of 3D7 malaria parasite growth – strain 3D7 (AID 2306);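 further: 0% = DMSO wells and 100% = chloroquine plus artemisinin control wells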; conditions: P. falciparum 3D7 erythrocytic growth, LDH absorbance, 72 h; at 2 µM; stronger effect = higher value
[5] = biological target: Calcium-dependent protein kinase 1 (Plasmodium falciparum (isolate 3D7)) (UniProt P62344); assay: PfCDPK1 kinase inhibitors, biochemical, TCAMS library (AID 1159585; cut-off not given, nearly all actives have IC50 up to about 0.98 µM;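 further: inhibitors leave more ATP so luminescence rises with inhibition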); conditions: recombinant PfCDPK1, Kinase-Glo ATP depletion luminescence
[6] = biological target: Plasmodium falciparum protein kinase 6 (PK6, PF3D7_1337100) (UniProt Q8IDW1); assay: PfPK6 kinase inhibitors, biochemical, TCAMS library (AID 1159586); conditions: recombinant PfPK6, Kinase-Glo ATP depletion luminescence
[7] = biological target: Protein kinase 7 (PK7), Plasmodium falciparum 3D7 (PF3D7_0213400) (UniProt Q7YTF7); assay: inhibition of Plasmodium PK7 catalytic activity – biochemical, TCAMS antimalarial set, Kinase-Glo luminescence (AID 1159587); conditions: recombinant PfPK7, Kinase-Glo ATP depletion luminescence
[8] = biological target: Calcium-dependent protein kinase 4 (Plasmodium falciparum (isolate 3D7)) (UniProt Q8IBS5); assay: PfCDPK4 kinase inhibitors, biochemical, TCAMS library (AID 1159588; cut-off not given, nearly all actives have IC50 up to about 0.91 µM); conditions: recombinant PfCDPK4, Kinase-Glo ATP depletion luminescence
Chain of Calcium-dependent protein kinase 4 (Plasmodium falciparum (isolate 3D7)) (Q8IBS5 whole entry, looked up): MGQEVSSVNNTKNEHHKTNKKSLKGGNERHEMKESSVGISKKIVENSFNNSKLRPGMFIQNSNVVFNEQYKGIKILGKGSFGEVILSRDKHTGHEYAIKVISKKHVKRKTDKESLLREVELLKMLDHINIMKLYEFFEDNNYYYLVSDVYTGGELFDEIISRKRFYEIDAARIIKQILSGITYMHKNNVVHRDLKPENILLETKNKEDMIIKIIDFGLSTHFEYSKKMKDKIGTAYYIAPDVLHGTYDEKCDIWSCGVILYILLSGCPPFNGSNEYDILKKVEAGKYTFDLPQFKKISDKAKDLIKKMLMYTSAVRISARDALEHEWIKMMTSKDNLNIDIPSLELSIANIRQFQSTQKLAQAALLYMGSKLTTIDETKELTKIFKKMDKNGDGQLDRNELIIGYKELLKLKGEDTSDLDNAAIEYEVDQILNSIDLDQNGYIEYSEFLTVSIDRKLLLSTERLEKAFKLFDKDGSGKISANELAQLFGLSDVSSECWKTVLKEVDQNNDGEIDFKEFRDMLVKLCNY

Chain of Plasmodium falciparum protein kinase 6 (PK6, PF3D7_1337100) (Q8IDW1 1-305): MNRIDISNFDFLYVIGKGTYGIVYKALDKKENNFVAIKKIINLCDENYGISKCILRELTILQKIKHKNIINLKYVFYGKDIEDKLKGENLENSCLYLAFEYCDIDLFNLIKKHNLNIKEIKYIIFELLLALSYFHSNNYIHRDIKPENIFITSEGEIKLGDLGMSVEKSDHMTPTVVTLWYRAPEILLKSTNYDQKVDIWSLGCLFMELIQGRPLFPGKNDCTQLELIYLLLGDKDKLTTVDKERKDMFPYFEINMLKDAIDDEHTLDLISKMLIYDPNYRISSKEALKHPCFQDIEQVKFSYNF
Chain of L-lactate dehydrogenase (Plasmodium falciparum (isolate CDC / Honduras)) (Q27743 whole entry, looked up): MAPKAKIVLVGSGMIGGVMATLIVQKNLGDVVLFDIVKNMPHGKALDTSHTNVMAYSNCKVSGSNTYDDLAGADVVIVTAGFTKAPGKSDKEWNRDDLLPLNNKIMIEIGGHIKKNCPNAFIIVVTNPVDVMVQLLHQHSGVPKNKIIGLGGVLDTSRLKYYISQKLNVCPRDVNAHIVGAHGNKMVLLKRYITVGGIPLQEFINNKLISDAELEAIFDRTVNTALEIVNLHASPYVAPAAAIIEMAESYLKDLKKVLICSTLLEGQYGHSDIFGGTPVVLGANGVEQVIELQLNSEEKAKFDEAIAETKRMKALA
Chain of Protein kinase 7 (PK7), Plasmodium falciparum 3D7 (PF3D7_0213400) (Q7YTF7 1-343): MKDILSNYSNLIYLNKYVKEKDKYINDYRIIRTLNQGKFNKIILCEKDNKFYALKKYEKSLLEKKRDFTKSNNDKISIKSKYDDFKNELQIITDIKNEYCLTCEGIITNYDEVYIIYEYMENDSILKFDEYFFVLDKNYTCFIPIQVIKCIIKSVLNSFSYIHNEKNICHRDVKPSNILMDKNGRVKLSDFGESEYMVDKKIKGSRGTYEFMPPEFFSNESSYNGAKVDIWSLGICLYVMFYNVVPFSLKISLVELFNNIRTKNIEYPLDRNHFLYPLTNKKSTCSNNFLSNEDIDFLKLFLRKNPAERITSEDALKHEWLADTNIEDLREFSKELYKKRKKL
Chain of Calcium-dependent protein kinase 1 (Plasmodium falciparum (isolate 3D7)) (P62344 whole entry, looked up): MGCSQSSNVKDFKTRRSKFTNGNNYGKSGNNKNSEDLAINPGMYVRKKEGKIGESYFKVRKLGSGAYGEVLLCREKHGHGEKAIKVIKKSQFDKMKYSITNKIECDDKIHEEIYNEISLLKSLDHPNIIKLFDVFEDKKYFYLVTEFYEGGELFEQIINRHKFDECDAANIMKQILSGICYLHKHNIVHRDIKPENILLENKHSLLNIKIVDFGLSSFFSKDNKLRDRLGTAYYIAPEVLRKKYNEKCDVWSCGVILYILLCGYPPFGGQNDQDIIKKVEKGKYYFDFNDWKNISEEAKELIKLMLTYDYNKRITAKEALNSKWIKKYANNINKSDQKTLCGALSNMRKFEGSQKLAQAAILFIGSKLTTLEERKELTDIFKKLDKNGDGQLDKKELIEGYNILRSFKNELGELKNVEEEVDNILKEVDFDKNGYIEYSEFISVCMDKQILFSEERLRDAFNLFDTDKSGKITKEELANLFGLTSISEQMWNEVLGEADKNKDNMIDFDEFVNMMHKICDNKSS

Row | Structure (SMILES) | growth inhibition [1] | inhibition [2] | inhibition [3] [%] | growth inhibition [4] | outcome [5] | outcome [6] | outcome [7] | outcome [8]
1 | CCN1CCN(CCNc2c3ccccc3nc3ccccc23)CC1 | 8% | 45% | 0 | 93% (active) | inactive | inactive | inactive | inactive
2 | Cc1ccc(-c2noc(COc3ccccc3C(=O)NC3CCCC3)n2)cc1 | 92% (active) | 9% | -4 | 89% (active) | inactive | inactive | inactive | inactive
3 | CCc1ccc(-n2cc(C(=O)c3cc(Br)ccc3O)cc(C#N)c2=O)cc1 | 30% | 9% | -2 | 97% (active) | inactive | inactive | inactive | inactive
4 | Cc1nc2nc(N)nc(N)c2c(C)c1Cc1ccc(C(F)(F)F)cc1 | 22% | 57% (active) | -2 | 96% (active) | inactive | inactive | inactive | inactive
5 | CN1CCN(Cc2ccc(-c3cccc(-c4nc5ccccc5[nH]4)c3)cc2)CC1 | 6% | 21% | 3 | 93% (active) | inactive | inactive | inactive | inactive
6 | CC(c1cccc(S(=O)(=O)NCc2ccc(Cl)cc2Cl)c1)N1CCC(N2CCCCC2)CC1 (stereo unspecified) | 40% | 36% | -2 | 100% (active) | inactive | inactive | inactive | inactive
7 | Cc1[nH]c(C)c(-c2ccc(-c3ccc(C(F)(F)F)cc3C(F)(F)F)nc2)c(=O)c1Br | 97% (active) | 30% | 5 | 97% (active) | inactive | inactive | inactive | inactive
8 | CC(C)[C@@H](C(=O)NCc1cccc(C(F)(F)F)c1)N1C(=O)CCC1C(=O)Nc1ccc([N+](=O)[O-])cc1 (stereo partly specified) | 2% | -5% | -2 | 94% (active) | inactive | inactive | inactive | inactive
9 | Nc1nc(N)c2cc(NC(=O)c3ccc(Cl)c(Cl)c3)ccc2n1 | 83% (active) | 100% (active) | 1 | 100% (active) | inactive | inactive | inactive | inactive
10 | Cc1cc(NCCC(=O)Nc2ccccc2)nc(NCCc2cccnc2)n1 | 4% | -1% | -2 | 84% (active) | inactive | inactive | inactive | inactive
11 | COc1ccccc1N1CCN(C(C(=O)NCc2ccc3c(c2)OCO3)c2ccc(C)cc2)CC1 (stereo unspecified) | 81% (active) | 1% | 2 | 85% (active) | inactive | inactive | inactive | inactive
12 | Cc1cc(C(=O)Nc2ccc(-c3ccccc3)cc2)no1 | 94% (active) | 6% | -3 | 90% (active) | inactive | inactive | inactive | inactive
13 | O=C(O)C1CC(=O)N(c2ccc(Cl)cc2)C1 (stereo unspecified) | 33% | 51% (active) | 6 | 97% (active) | inactive | inactive | inactive | inactive
14 | Clc1cccc(C23N=C(Nc4nc5ccccc5[nH]4)NC2(c2ccccc2)NC(Nc2nc4ccccc4[nH]2)=N3)c1 (stereo unspecified) | 88% (active) | -3% | -3 | 85% (active) | inactive | inactive | inactive | inactive
15 | C[C@H](NC(=O)[C@H](Cc1ccccc1)NC(=O)OC(C)(C)C)C(=O)N[C@@H](CC1CCCCC1)C(O)CN (stereo partly specified) | 64% (active) | -4% | -5 | 96% (active) | inactive | inactive | inactive | inactive
16 | COc1cc2nc(N3CCC(CNC(=O)c4ccc(-c5ccc(C(=O)N(C)C)cc5)c(OCCO)c4)CC3)nc(N)c2cc1OC | 18% | 10% | -3 | 96% (active) | inactive | inactive | inactive | inactive
17 | Cc1cc(CNCCCCCNCc2cccc([N+](=O)[O-])c2)ccc1O | -2% | 14% | 0 | 98% (active) | inactive | inactive | inactive | inactive
18 | CN(CCC1CCN(C(=O)/C=C/c2ccc(Cl)c(Cl)c2)CC1)C1CCC(c2c[nH]c3ccccc23)CC1 (stereo unspecified) | 9% | 57% (active) | -5 | 87% (active) | inactive | inactive | inactive | inactive
19 | COc1ccc2nccc(N(C)CC3(O)CCC(NCc4cc5c(cn4)OCCO5)CC3)c2n1 (stereo unspecified) | 14% | 1% | -2 | 99% (active) | inactive | inactive | inactive | inactive

Row | Structure (SMILES) | growth inhibition [1] | inhibition [2] | inhibition [3] [%] | growth inhibition [4] | outcome [5] | outcome [6] | outcome [7] | outcome [8]
20 | CCCCCCn1c(Sc2ccc(C#N)c([N+](=O)[O-])c2)nnc1-c1cccc(Cl)c1 | 90% (active) | 17% | 1 | 96% (active) | inactive | inactive | inactive | inactive
21 | Cn1cncc1-c1ccc2ncnc(Nc3ccc(OCc4ccccc4)cc3)c2c1 | 99% (active) | 4% | 1 | 101% (active) | inactive | inactive | inactive | inactive
22 | COc1ccc(N2CCN(CCCCNC(=O)c3ccc(NC(=O)c4cccc(Cl)c4)cc3)CC2)c(OC)c1 | 33% | 18% | 0 | 101% (active) | inactive | inactive | inactive | inactive
23 | CC1(C)N=C(N)N=C(N)N1OCC1COc2ccccc2O1 (stereo unspecified) | 66% (active) | 56% (active) | -1 | 96% (active) | inactive | inactive | inactive | inactive
24 | O=C(Nc1cccc(-c2cccc(F)c2)c1)C1CCN(Cc2ccc(O)cc2)CC1 | 2% | 13% | 3 | 87% (active) | inactive | inactive | inactive | inactive
25 | Cc1ccc2c(NN=Cc3cccc([N+](=O)[O-])c3)cc(C)nc2c1 | 97% (active) | 33% | 5 | 102% (active) | inactive | inactive | inactive | inactive
26 | CCCC(C)Nc1nc(C)cc(N[C@@H](Cc2ccccc2)C(=O)NCCOc2ccccc2)n1 (stereo partly specified) | 68% (active) | 10% | -1 | 101% (active) | inactive | inactive | inactive | inactive
27 | c1ccc2c(CNc3ccnc(NCc4cccc5ccccc45)n3)cccc2c1 | 71% (active) | 51% (active) | 3 | 99% (active) | inactive | inactive | inactive | inactive
28 | O=C(Nc1ccc(Br)c(C(F)(F)F)c1)c1cccc([N+](=O)[O-])c1 | 3% | 24% | -7 | 94% (active) | inactive | inactive | inactive | inactive
29 | COc1ccc(S(=O)(=O)N2CCC(NS(=O)(=O)c3ccc(F)cc3)CC2)cc1 | -3% | 3% | 0 | 80% (active) | inactive | inactive | inactive | inactive
30 | O=C(Nc1ccccc1Oc1ccccc1)NC1CCN(c2ccnc3cc(Cl)ccc23)C1 (stereo unspecified) | 74% (active) | -1% | 0 | 99% (active) | inactive | inactive | inactive | inactive
31 | CN(C)Cc1ccc2cc(NC(=O)c3ccc(-c4ccc(Cl)cc4)cc3)ccc2n1 | 30% | 60% (active) | -1 | 86% (active) | inactive | inactive | inactive | inactive
32 | O=C(NCc1ccco1)c1ccc(S(=O)(=O)c2ccc(Cl)cc2)cc1 | 95% (active) | 6% | -3 | 97% (active) | inactive | inactive | inactive | inactive
33 | COc1ccc(CN2CCCN(Cc3cccc(C(=O)Nc4ccc(C(C)(C)C)cc4)c3)CC2)cc1 | 3% | 46% | 2 | 98% (active) | inactive | inactive | inactive | inactive
34 | Cc1cc(=O)c(-c2ccc(Oc3cccc(OC(F)(F)F)c3)cc2)c(C)[nH]1 | 96% (active) | 13% | -5 | 97% (active) | inactive | inactive | inactive | inactive
35 | Cc1cc(OC(C)C(=O)N2CCc3ccccc32)ccc1Cl (stereo unspecified) | 54% (active) | 20% | 6 | 89% (active) | inactive | inactive | inactive | inactive
36 | O=C(NCCN1CCCCC1)c1ccc(CNC(=O)c2ccc(O)c(-c3cccc(C(F)(F)F)c3)c2)cc1 | 47% | 3% | 1 | 94% (active) | inactive | inactive | inactive | inactive
37 | NC(N)=NCCCCN(Cc1ccccc1)c1ccccc1 | 98% (active) | -4% | -4 | 100% (active) | inactive | inactive | inactive | inactive
